For this experiment, the target named is Pantothenate synthetase (Mycobacterium tuberculosis (strain ATCC 25618 / H37Rv)) (UniProt P9WIL5). The experiment can be described thus: Recombinant Mtb pantothenate synthetase (PanC) inhibitors, coupled enzyme, confirmatory (AID 375).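 Also: 0% = full reaction with vehicle and 100% = no enzyme background.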 The settings on record: coupled enzyme assay; at 10 µM, stronger effect = higher value.

In general, inhibition refers to the share of the control response that was lost under treatment.

The structures appear in SMILES notation. Values without a mark were called inactive. No rule for the calls is given here.

Pantothenate synthetase (Mycobacterium tuberculosis (strain ATCC 25618 / H37Rv)), sequence (P9WIL5 whole entry, looked up): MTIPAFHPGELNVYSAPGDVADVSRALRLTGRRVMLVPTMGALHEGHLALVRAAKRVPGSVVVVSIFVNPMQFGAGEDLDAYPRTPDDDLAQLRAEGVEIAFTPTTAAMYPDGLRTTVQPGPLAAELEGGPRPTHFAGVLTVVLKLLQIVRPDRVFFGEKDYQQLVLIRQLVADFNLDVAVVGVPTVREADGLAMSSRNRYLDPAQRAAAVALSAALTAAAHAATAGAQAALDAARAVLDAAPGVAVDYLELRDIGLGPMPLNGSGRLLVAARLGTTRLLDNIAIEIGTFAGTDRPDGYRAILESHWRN

Regarding `Cc1[nH]nc2c1C(=O)CCC2`, the inhibition was 0%.
Turning to `O=C(Nc1sccc1C(=O)NCc1ccco1)c1cccnc1`, the inhibition is 5%.
With `Cc1ccc(-c2nnnn2CS(=O)(=O)c2ccccc2)cc1` the figure was 0%; with `CCOC(=O)/C=C(\C)Sc1cc(=O)oc2ccccc12`, 6%; with `CCC(Sc1nc(-c2ccccc2)c(C#N)c(=O)[nH]1)C(=O)Nc1cc(C)on1` (stereo unspecified), 0%.
Regarding `CN(C)c1ccc(/C=C/C(O)=C2/C(=O)N(C)C3(C)CC2c2ccccc2O3)cc1` (stereo unspecified), the inhibition was 0%.
Regarding `CCC(=O)N1CCN=C1SCc1ccc(Cl)cc1`, the inhibition was 0%.
`CCC(=O)N1C(=O)CCN(C(C)=O)c2ccccc21`: the inhibition was 0%.
For the molecule `CC12CN3CCN(CC(C3)C1(O)CN1CCCCC1)C2` (stereo unspecified), the inhibition was 0%.
Consider `CC(=O)N(c1ccc(Br)cc1)C1C=CS(=O)(=O)C1` (stereo unspecified), for which the inhibition was 2%.
The figure for `O=S(=O)(c1cc(Cl)ccc1Br)N1CCOCC1` is 0%.
With `Cc1c(NC(=O)C(C)OC(=O)c2cc3c4ccccc4n(C)c3s2)c(=O)n(-c2ccccc2)n1C` (stereo unspecified) the figure was 0%; with `O=P(O)(O)C(O)C(F)(F)C(F)(F)C(F)(F)C(F)F` (stereo unspecified), 0%; with `CN(c1ccc(OCc2nnc(-c3ccccc3)o2)cc1)S(=O)(=O)c1ccccc1`, 0%.
With `CCCc1ccc(Oc2cn[nH]c2-c2ccc(O)c(C)c2O)cc1` the figure was 0%.
For `c1cn(CC2(Cn3ccnc3)COC2)cn1`, the inhibition was 1%.
The figure for `CCOC(=O)C1=C(N)OC2=C(C(=O)CC(C)(C)C2)C1c1ccco1` (stereo unspecified) is 5%; for `Cc1ccc(O)c(C(=O)c2cc(C#N)c(=O)n(CC3CCCO3)c2)c1` (stereo unspecified) it is 8%.
The figure for `CCCOc1ccc(N2CC(C(=O)Nc3ccc4c(c3)OCO4)CC2=O)cc1` (stereo unspecified) is 6%; for `CCOC(=O)C1=C(C)NC2=C(C(=O)CC(C)(C)C2)C1c1ccc(N(C)C)cc1` (stereo unspecified) it is 0%.
With `CN(C)/C=N/c1ncnc2c1cnn2-c1ccc(C(F)(F)F)cn1` the figure was 3%; with `Cc1ccccc1S(=O)(=O)Cc1ccc(C(=O)NCc2cccnc2)o1`, 0%.
With `CC(C)OC(=O)C1C2C=CC3(CN(Cc4cccs4)C(=O)C13)O2` (stereo unspecified), the inhibition is 0%.
With `O=C(NC1=NCCS1)NC12CC3CC(CC(C3)C1)C2` the figure was 2%.
The figure for `Cc1ccccc1CN1CCNC1=O` is 0%.
The figure for `CN(Cc1cccs1)C(=O)CCc1ccc(S(=O)(=O)N2CCOCC2)cc1` is 1%; for `COCCSc1nnc(NC(=O)CSCc2ccccc2)s1` it is 0%.
Consider `O=c1c2c3nc4ccccc4nc3n(CC3CCCO3)c2ncn1CCc1ccccc1` (stereo unspecified), for which the inhibition is 9%.
Consider `Cc1c(NC(=O)C2(c3ccccc3)CCOCC2)c(=O)n(-c2ccccc2)n1C`, for which the inhibition was 3%.
On to `CC(C)COC(=O)C(C#N)c1nc2ccccc2nc1N1CCN(Cc2ccccc2)CC1` (stereo unspecified), for which the inhibition was 0%.
For the molecule `CCOC(=O)CSc1ncnc2c1cnn2-c1ccc(C)cc1`, the inhibition is 15%.
The figure for `O=C(NC1CCCCCC1)c1cc(S(=O)(=O)N2CCC3(CC2)OCCO3)ccc1F` is 5%; for `COc1cccc(NC(=O)N2CCCC2C(=O)Nc2ccc3c(c2)OCO3)c1` (stereo unspecified) it is 4%.
For the molecule `N#CC1=C(N)Oc2n[nH]c(-c3ccncc3)c2C1c1ccsc1` (stereo unspecified), the inhibition was 0%.
As for `CCC(Oc1ccc2ccccc2c1)C(=O)O` (stereo unspecified), the inhibition is 0%.
`CCN(CC)c1ccc(CNc2ccc(Br)cn2)cc1`: the inhibition was 0%.
The figure for `Cc1cc(C)n2nc(C(=O)NCc3ccco3)nc2n1` is 3%; for `O=C1C2ON(c3ccc(Cl)cc3)C(c3ccco3)C2C(=O)N1c1ccccc1` (stereo unspecified) it is 0%.
As for `CCn1c(C)nc2cc(C(=O)OC(C(F)(F)C(F)F)C(F)(F)C(F)F)ccc21`, the inhibition was 0%.
With `CC(C)C(=O)Nc1ccc2c(c1)nc1n2CCSC1` the figure was 0%.
Regarding `CCCN1C2CCCC1CC(NC(=O)Nc1cccc(C(C)=O)c1)C2` (stereo unspecified), the inhibition is 1%.
On to `COc1ccc(C(NC(=O)C(C)(C)C)NC(=O)C(C)(C)C)cc1`, for which the inhibition is 0%.
As to `COc1nc(-c2ccc(Cl)cc2)ccc1-c1noc(-c2ccncc2)n1`, the inhibition is 4%.
In the case of `CCOC(=O)C1CCN(S(=O)(=O)c2cc(Cl)c(C)cc2OC)CC1`, the inhibition was 4%.
With `CN1CCN(C(=O)CN(Cc2ccc(Cl)cc2)S(C)(=O)=O)CC1` the figure was 4%.
Turning to `CCOC(=O)c1c(C)[nH]c(C)c1C(=O)COc1ccc(NC(=O)c2ccco2)cc1`, the inhibition is 1%.
The figure for `CCN(CC)c1ccc2cc(-c3nc4ccccc4[nH]3)c(=O)oc2c1` is 0%; for `O=C(CSc1nnc(-c2ccccn2)n1Cc1ccccc1)N1CCCC1` it is 0%; for `O=C(OCn1nnc2ccccc2c1=O)C1CCN(S(=O)(=O)c2cccs2)CC1` it is 0%.
On to `COc1ccc(-c2nc(SC)n(S(=O)(=O)c3ccccc3)n2)cc1`, for which the inhibition is 0%.
As for `O=S(=O)(c1cccs1)N1CCN(Cc2nc3ccccc3s2)CC1`, the inhibition was 0%.
The figure for `CC(C(=O)NCCCN1CCOCC1)n1cccc1C(=O)c1ccccc1` (stereo unspecified) is 0%.
The figure for `Cc1ccc(C2=N/C(=C/N3CCOCC3)C(=O)O2)cc1` is 1%; for `Cc1ccc(C)c(S(=O)(=O)NCc2cccnc2)c1` it is 7%; for `O=C(O)CCc1ccc(-c2ccc(Br)cc2)n1CC(=O)O` it is 0%.
The figure for `COc1ccccc1Oc1ccc(S(=O)(=O)N2CCOCC2)cc1S(=O)(=O)N1CCOCC1` is 0%; for `O=C(c1ccc(COc2c(F)c(F)c(F)c(F)c2F)o1)N1CCOCC1` it is 4%.
For `Nc1nnnn1NCc1cccc(OCc2ccccc2)c1`, the inhibition is 0%.
In the case of `O=C(O)c1ccc(-n2nnnc2Oc2ccccc2C(=O)N2CCOCC2)cc1`, the inhibition is 4%.
The figure for `Cc1onc(-c2ccccc2)c1C(=O)Nc1ccnn1C1CCCCC1` is 1%.
Take `CC(=O)c1nnn(-c2nc(N3CCCC3)nc(N(c3ccccc3)c3ccccc3)n2)c1C`: the inhibition was 0%.
Take `CCCn1c(SCC(=O)NC(=O)NCc2ccco2)n[nH]c1=O`: the inhibition was 0%.
For `COc1cccc(CNC(=O)C2CCN(C(=O)N(C)C)CC2)c1`, the inhibition is 2%.
With `CCOC(=O)c1c(C)oc2c1c1c(c3ccccc32)OCN(Cc2cccnc2)C1` the figure was 6%; with `Cc1c(NC(=O)c2noc3c2CCc2ccccc2-3)c(=O)n(-c2ccccc2)n1C`, 0%; with `Cc1cccc(NC(=O)CS(=O)(=O)c2cn(C)c3ccccc23)c1`, 0%.
On to `COc1cccc(C(=O)Nc2cc(C)c3c(=O)oc4ccccc4c3n2)c1`, for which the inhibition is 0%.
The figure for `C#CCSc1nc(-c2cccs2)ccc1C#N` is 0%; for `CCNc1ccc(C(=O)OCC)cc1NC(=O)c1cc(S(=O)(=O)N2CCOCC2)ccc1C` it is 2%.
As for `CC1CCCC(C)N1C(=O)COC(=O)c1ccc[nH]c1=O` (stereo unspecified), the inhibition was 0%.
For `Cc1nnc(SCC(=O)NC(C)(C)C)n1CCc1ccccc1`, the inhibition was 0%.
With `O=C(COC(=O)c1ccccc1C(=O)c1ccccc1)c1ccco1` the figure was 0%; with `Cc1cc(C)cc(NS(=O)(=O)c2ccc3[nH]c(=O)[nH]c3c2)c1`, 0%; with `Cc1nn(C)c(C)c1S(=O)(=O)N1CCCC(C(=O)N2CCN(c3ccc(Cl)cc3)CC2)C1` (stereo unspecified), 0%.
`Cn1c(NCc2cccc(Br)c2)nc2ccccc21`: the inhibition was 1%.
With `Cc1cccc(-c2noc(CCC(=O)Nc3ccccc3)n2)c1` the figure was 5%; with `O=C(CSC1=NC(=O)C(Cc2ccccc2)C(=O)N1)NC1CCCCC1` (stereo unspecified), 0%; with `COC(=O)c1[nH]c2ccccc2c1NC(=O)CN1CCC(C(N)=O)(N2CCCCC2)CC1`, 0%.
On to `CCCCc1cc(=O)oc2cc(C)cc(OC(C)C(=O)O)c12` (stereo unspecified), for which the inhibition was 0%.
As for `Cn1c2ccccc2c2ncn(CCCN3CCOCC3)c(=O)c21`, the inhibition is 0%.
With `CCOc1ccc(C2C=C(c3ccc(F)cc3)Nc3ncnn32)cc1` (stereo unspecified) the figure was 9%.
With `CCOC(=O)N1CCN(c2ncnc3c2[nH]c2ccc(OC)cc23)CC1` the figure was 0%; with `CN(c1ccccc1)S(=O)(=O)c1ccc(C(=O)OCC(=O)N2CCOCC2)cc1`, 7%; with `Cc1cc(C)c(C#N)c(SCC(=O)Nc2ccc(S(=O)(=O)Nc3onc(C)c3C)cc2)n1`, 0%.
With `O=C1CCCN1Cc1ncnn1-c1ccccc1`, the inhibition was 4%.
As for `CCn1c(=O)cc(OCC(=O)Nc2nc(C)cs2)c2ccccc21`, the inhibition is 0%.
With `O=S(=O)(c1ccc(F)cc1)N1CCC(N2CCCC2)CC1` the figure was 0%.
The figure for `Cc1nnc(SCc2nnc(-c3ccccc3Br)o2)n1-c1ccccc1` is 0%; for `CCC(C)C(NC(=O)C1CCC(C)CC1)C(=O)NCc1cccnc1` (stereo unspecified) it is 6%.
As to `O=C(Nc1ccncc1)c1cccc(F)c1`, the inhibition was 6%.
Turning to `Cn1c(=O)[nH]c(=O)c2c1nc(N1CCOCC1)n2CC(O)COc1ccc2ccccc2c1` (stereo unspecified), the inhibition is 0%.
Regarding `OCCNC1=NCCN1`, the inhibition is 1%.
With `CC1CN(C(=O)CSc2nnc(-c3ccc(Cl)cc3)n2C)CC(C)O1` (stereo unspecified) the figure was 0%; with `CCC(C)(C)NC(=O)C(OC(=O)c1ccco1)c1ccccc1OC` (stereo unspecified), 0%; with `Cc1ccccc1-n1c(=O)cc(NCc2ccc3c(c2)OCO3)[nH]c1=O`, 2%.
The figure for `CCOC(=O)C1CCCN(C(=O)c2ccc3c(=O)n(CCOC)c(=S)[nH]c3c2)C1` (stereo unspecified) is 2%; for `CN(Cc1cccs1)c1ncnc2sccc12` it is 0%; for `CC1Cc2nc(SCC(=O)N3CCCc4ccccc43)n(C)c(=O)c2S1` (stereo unspecified) it is 1%.
Take `O=S1(=O)N=C(Nc2nc3c(s2)CCCC3)c2ccccc21`: the inhibition was 4%.
As for `CN1CCN(C(=O)NC2CCCN2S(=O)(=O)c2ccc(Cl)cc2)CC1` (stereo unspecified), the inhibition was 0%.
`COCCn1c(=O)[nH]c2cc(C(=O)N3CCN(Cc4ccc5c(c4)OCO5)CC3)ccc2c1=O`: the inhibition is 0%.
